Results from paper PMC5700166.
Changes are numbered by the printed parent chain.

What was measured:
Assay in all cases: protein-binding microarray (PBM); PBM: ~300 nM protein, 6 mM HEPES pH 7.8, 80 mM KCl, 0.5 mM EDTA, 0.5 mM EGTA, 6% glycerol, 35 ng/ul poly-dIdC, 1% milk, 1 h, room temperature; Ap Aiptasia and Nv Nematostella (sea anemones) / Co Capsaspora / Aq Amphimedon (sponge) / Dm Drosophila / Hu human; RHD is the Rel homology domain; high values mean tight binding
Details in all cases: dsDNA, one strand shown
GST-Ap-NF-kB RHD = target: T1, GST-Ap-NF-kB RHD (Exaiptasia pallida (Aiptasia), UniProt A0A913YAJ5 2-422)
T1 sequence: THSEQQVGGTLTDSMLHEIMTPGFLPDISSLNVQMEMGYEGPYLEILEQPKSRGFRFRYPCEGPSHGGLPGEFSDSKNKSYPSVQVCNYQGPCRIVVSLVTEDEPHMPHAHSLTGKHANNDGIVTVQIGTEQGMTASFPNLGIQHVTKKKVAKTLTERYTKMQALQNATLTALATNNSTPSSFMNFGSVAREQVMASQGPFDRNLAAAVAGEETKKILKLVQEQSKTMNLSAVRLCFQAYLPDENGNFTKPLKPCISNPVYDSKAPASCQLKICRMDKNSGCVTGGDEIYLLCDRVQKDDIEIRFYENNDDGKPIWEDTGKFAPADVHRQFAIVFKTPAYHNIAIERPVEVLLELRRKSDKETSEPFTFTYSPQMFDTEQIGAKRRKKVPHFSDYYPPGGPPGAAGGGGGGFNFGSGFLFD

[1] = target: T2, GST-Nv-NF-kB (Cys allele) (Nematostella vectensis, UniProt E5G601 2-411)
T2 sequence: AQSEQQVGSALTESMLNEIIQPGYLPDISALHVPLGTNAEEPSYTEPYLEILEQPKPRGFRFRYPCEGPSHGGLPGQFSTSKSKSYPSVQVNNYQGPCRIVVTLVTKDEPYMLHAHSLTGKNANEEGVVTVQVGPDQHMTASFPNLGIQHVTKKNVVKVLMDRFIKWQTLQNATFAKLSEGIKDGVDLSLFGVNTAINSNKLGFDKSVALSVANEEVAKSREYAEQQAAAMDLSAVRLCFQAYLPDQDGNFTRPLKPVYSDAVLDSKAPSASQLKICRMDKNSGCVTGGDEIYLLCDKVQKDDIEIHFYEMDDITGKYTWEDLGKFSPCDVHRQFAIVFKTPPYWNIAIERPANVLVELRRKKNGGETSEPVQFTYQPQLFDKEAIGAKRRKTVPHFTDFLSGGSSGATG

[2] = target: T3, GST-Nv-NF-kB (Ser allele) (Nematostella vectensis, UniProt A7UNT2 2-411)
T3 sequence: T2 sequence with Q21R, C66S, S207N, E215Q, V217A, E225K, A268E, D399E

GST-Co-NF-kB = target: T4, GST-Co-NF-kB (Capsaspora owczarzaki, UniProt F1ARL5 200-546)
T4 sequence: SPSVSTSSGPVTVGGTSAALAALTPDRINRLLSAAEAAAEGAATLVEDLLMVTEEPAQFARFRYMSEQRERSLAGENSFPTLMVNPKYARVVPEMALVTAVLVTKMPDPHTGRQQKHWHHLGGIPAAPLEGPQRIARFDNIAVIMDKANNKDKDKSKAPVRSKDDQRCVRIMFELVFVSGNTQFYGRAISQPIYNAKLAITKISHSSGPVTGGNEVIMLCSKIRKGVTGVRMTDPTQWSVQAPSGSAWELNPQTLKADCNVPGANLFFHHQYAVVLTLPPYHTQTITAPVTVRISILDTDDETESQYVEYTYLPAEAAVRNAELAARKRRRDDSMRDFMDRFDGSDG

GST-Aq-NF-kB = target: T5, GST-Aq-NF-kB (Amphimedon queenslandica, UniProt A9Y5G7 2-389)
T5 sequence: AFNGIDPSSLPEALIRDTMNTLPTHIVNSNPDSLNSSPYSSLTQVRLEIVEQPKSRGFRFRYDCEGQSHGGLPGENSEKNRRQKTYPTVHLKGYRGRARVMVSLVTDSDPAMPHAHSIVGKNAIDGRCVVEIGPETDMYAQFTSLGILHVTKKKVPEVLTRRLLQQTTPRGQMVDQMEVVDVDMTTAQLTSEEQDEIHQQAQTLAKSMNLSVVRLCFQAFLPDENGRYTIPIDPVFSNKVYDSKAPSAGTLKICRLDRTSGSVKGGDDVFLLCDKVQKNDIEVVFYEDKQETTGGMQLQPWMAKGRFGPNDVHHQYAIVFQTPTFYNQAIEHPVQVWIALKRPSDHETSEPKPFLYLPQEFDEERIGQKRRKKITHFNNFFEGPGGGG

GST-Hu-p50 = GST-Hu-p50 (Homo sapiens, UniProt P19838 7-356)
GST-Dm-Relish = target: T6, GST-Dm-Relish (Drosophila melanogaster, UniProt Q94527 99-473)
T6 sequence: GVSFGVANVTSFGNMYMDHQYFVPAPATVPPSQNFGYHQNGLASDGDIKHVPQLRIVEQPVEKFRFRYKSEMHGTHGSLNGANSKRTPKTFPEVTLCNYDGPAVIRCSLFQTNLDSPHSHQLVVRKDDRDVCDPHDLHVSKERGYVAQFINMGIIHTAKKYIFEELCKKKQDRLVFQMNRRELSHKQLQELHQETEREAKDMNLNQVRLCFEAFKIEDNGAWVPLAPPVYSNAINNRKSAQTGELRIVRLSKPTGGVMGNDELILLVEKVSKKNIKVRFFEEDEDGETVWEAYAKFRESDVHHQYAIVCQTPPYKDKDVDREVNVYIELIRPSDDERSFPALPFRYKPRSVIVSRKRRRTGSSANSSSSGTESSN

GST-Hu-p50, sequence (P19838 7-356): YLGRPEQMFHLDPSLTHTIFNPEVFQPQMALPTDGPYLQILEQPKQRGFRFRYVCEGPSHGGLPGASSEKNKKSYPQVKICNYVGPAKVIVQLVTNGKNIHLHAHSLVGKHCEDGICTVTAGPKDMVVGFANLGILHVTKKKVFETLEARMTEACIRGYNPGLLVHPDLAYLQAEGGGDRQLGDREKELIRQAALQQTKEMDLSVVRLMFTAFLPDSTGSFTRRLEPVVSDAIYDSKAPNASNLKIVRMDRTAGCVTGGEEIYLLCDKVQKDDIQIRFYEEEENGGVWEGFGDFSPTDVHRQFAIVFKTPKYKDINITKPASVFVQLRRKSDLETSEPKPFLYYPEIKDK

| Sequence | binding signal (GST-Ap-NF-kB RHD) | binding signal [1] | binding signal [2] | binding signal (GST-Co-NF-kB) | binding signal (GST-Aq-NF-kB) | binding signal (GST-Hu-p50) | binding signal (GST-Dm-Relish) |
| --- | --- | --- | --- | --- | --- | --- | --- |
| CCGATTAACATCACTCTTTTCCCTGATGTTAATCGGGTCTTGATTCGCTTGACGCTGCTG | 2.32 z-score | 3.09 z-score | 4.46 z-score | 2.99 z-score | 2.63 z-score | 1.85 z-score |  |
| CCGATTAACATCAAGTACGGGAATGATGTTAATCGGGTCTTGATTCGCTTGACGCTGCTG | 1.11 z-score | 2.04 z-score | 1.41 z-score | 2.85 z-score | 3.24 z-score | 1.22 z-score |  |
| CCGATTAACATCAAAAATCCCGGTGATGTTAATCGGGTCTTGATTCGCTTGACGCTGCTG | 4.77 z-score | 4.4 z-score | 4.06 z-score | 2.98 z-score | 5.12 z-score | 3.94 z-score | 8.52 z-score |
| CCGATTAACATCAAAACGTCCCCTGATGTTAATCGGGTCTTGATTCGCTTGACGCTGCTG | 6.23 z-score | 6.41 z-score | 6.45 z-score | 5.34 z-score | 6.19 z-score | 5.59 z-score | 5.03 z-score |
| CCGATTAACATCAAACTGGGAAATGATGTTAATCGGGTCTTGATTCGCTTGACGCTGCTG | 1.13 z-score | 2.35 z-score | 1.79 z-score | 2.64 z-score | 1.06 z-score | 1.62 z-score |  |
| CCGATTAACATCAGGGGTATTACTGATGTTAATCGGGTCTTGATTCGCTTGACGCTGCTG | 4.43 z-score | 3.56 z-score | 3.14 z-score | 3.37 z-score | 4.5 z-score | 3.9 z-score | 3.55 z-score |
| CCGATTAACATCAATTCCCATCCTGATGTTAATCGGGTCTTGATTCGCTTGACGCTGCTG | 1.57 z-score | 2.99 z-score | 2.59 z-score | 1.43 z-score | 1.94 z-score | 1.57 z-score |  |
| CCGATTAACATCAGTATTTCCCATGATGTTAATCGGGTCTTGATTCGCTTGACGCTGCTG | 3.01 z-score | 3.64 z-score | 3.53 z-score | 3.66 z-score | 3.73 z-score | 2.64 z-score | 5.01 z-score |
| CCGATTAACATCAAAGCCCCCCCTGATGTTAATCGGGTCTTGATTCGCTTGACGCTGCTG | 5.97 z-score | 4.23 z-score | 4.62 z-score | 4.66 z-score | 5.12 z-score | 4.63 z-score | 6.01 z-score |
| CCGATTAACATCAGGGGGAACGATGATGTTAATCGGGTCTTGATTCGCTTGACGCTGCTG | 5.18 z-score | 4.82 z-score | 6.18 z-score | 7.4 z-score | 4.16 z-score | 4.41 z-score | 2.42 z-score |
| CCGATTAACATCAACTTTTTCCCTGATGTTAATCGGGTCTTGATTCGCTTGACGCTGCTG | 2.88 z-score | 4.79 z-score | 6.57 z-score | 5.52 z-score | 3.16 z-score | 2.68 z-score |  |
| CCGATTAACATCAACTTGGGAAATGATGTTAATCGGGTCTTGATTCGCTTGACGCTGCTG | 1.31 z-score | 2.47 z-score | 2.1 z-score | 2.33 z-score | 1.15 z-score | 1.54 z-score |  |
| CCGATTAACATCAAGGGGGGTAATGATGTTAATCGGGTCTTGATTCGCTTGACGCTGCTG | 4.04 z-score | 4.87 z-score | 4.3 z-score | 5.42 z-score | 4.75 z-score | 3.62 z-score | 3.36 z-score |
| CCGATTAACATCAGAGAACCCCCTGATGTTAATCGGGTCTTGATTCGCTTGACGCTGCTG | 7.89 z-score | 6.19 z-score | 6.92 z-score | 2.09 z-score | 6.18 z-score | 6.47 z-score | 7.55 z-score |
| CCGATTAACATCAAAGGGAATAGTGATGTTAATCGGGTCTTGATTCGCTTGACGCTGCTG | 2.26 z-score | 2.76 z-score | 2.94 z-score | 1.98 z-score | 2.54 z-score | 1.25 z-score |  |
| CCGATTAACATCAGGGGGTTCTATGATGTTAATCGGGTCTTGATTCGCTTGACGCTGCTG | 7.12 z-score | 5.57 z-score | 6.75 z-score | 2.36 z-score | 5.33 z-score | 5.89 z-score | 6.97 z-score |
| CCGATTAACATCAAGTGGGAAAATGATGTTAATCGGGTCTTGATTCGCTTGACGCTGCTG | 1.71 z-score | 4.11 z-score | 4.29 z-score | 2.91 z-score | 2.08 z-score | 2.66 z-score |  |
| CCGATTAACATCAATCTTTTCCCTGATGTTAATCGGGTCTTGATTCGCTTGACGCTGCTG | 2.35 z-score | 4.39 z-score | 5.52 z-score | 3.98 z-score | 3.34 z-score | 2.99 z-score |  |
| CCGATTAACATCAGGGAATGCCCTGATGTTAATCGGGTCTTGATTCGCTTGACGCTGCTG | 5.58 z-score | 7.18 z-score | 4.19 z-score | 1.43 z-score | 7.91 z-score | 3.67 z-score | 7.7 z-score |
| CCGATTAACATCAATTGGGAAAATGATGTTAATCGGGTCTTGATTCGCTTGACGCTGCTG | 1.52 z-score | 2.96 z-score | 4.08 z-score | 2.47 z-score | 1.4 z-score | 2.04 z-score |  |
| CCGATTAACATCAGGGGGGACGATGATGTTAATCGGGTCTTGATTCGCTTGACGCTGCTG | 5.01 z-score | 4.55 z-score | 4.5 z-score | 5.85 z-score | 4.63 z-score | 3.85 z-score | 3.77 z-score |
| CCGATTAACATCAGGGGAAAAACTGATGTTAATCGGGTCTTGATTCGCTTGACGCTGCTG | 6.41 z-score | 8.02 z-score | 10.3 z-score | 9.24 z-score | 6.72 z-score | 6.32 z-score | 9.62 z-score |
| CCGATTAACATCAGGGAAGTACCTGATGTTAATCGGGTCTTGATTCGCTTGACGCTGCTG | 6.67 z-score | 7.36 z-score | 8.68 z-score | 1.93 z-score | 7.45 z-score | 5.92 z-score | 9.88 z-score |
